# Laboratory results: PubChem BioAssay (NCATS)
# “And” between values parts separate entries of the source, which are not always exact repeats. Equal values may be shown once. Records with an inconclusive call do not appear. Where a call stands in place of a potency, no number is given. The source made the active and inactive calls. Unless noted, calls follow the shape of the dose curve; as a rule, active = well fitted curve in the direction sought with a large enough effect; inconclusive = small, poorly fitted or top-dose-only effect, or another doubt; inactive = no such curve, though single readings can be large; an effect the other way counts as inactive or inconclusive.
# Key:
# [1] = Cell Viability - Jurkat (AID 426;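 active = dose-dependent loss of cell ATP signal giving a full or clear fitted curve, ranked by lower potency value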;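 also: potency is read from the fitted curve at half-maximal effect; cells exposed to compound for 40 hours at 37 °C before ATP read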); conditions: qHTS
# In short: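 Jurkat (Clone E6-1) cells, 5000/well in complete medium, exposed to compounds for 40 hr at 37C; intracellular ATP measured by CellTiter-Glo luminescence after 20 min at room temperature. AC50 from Hill fits.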
# [2] = Cell Viability - LYMP2-017 (AID 972); conditions: LYMP2-017 lymphoblastoid cell viability; series mostly up to 92.2 µM; also: nearly all actives have a fitted effect of over 55% in size; also: potency is read from the fitted curve at half-maximal effect
# In short: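 LYMP2-017 human lymphoblastoid cells (2500/well) settled 5 hr at 37 C, then exposed to compound 24 hr at 37 C in complete medium. Viability taken as intracellular ATP by CellTiter-Glo luminescence after 30 min at RT; AC50 from Hill fits.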
# [3] = qHTS assay for small molecule disruptors of the mitochondrial membrane potential - 5 hr assay (AID 651755; calls by dose curve; also: nearly all actives have a fitted effect of over 40% in size); conditions: JC-1-type ratio dye; series mostly up to 92.2 µM
# In short: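 HepG2 cells (2,000/well), attached overnight, exposed to compound 5 hr at 37C, then Mito-MPS dye 30 min. Fluorescence read for monomers (490/535 nm) and aggregates (540/590 nm).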
# [4] = Cell Viability - Hek293 (AID 427;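 active = compounds whose dose-response curve shows a full or clear partial loss of cell viability, called from curve shape rather than a numeric limit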;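 also: potency is read from the fitted curve at half-maximal effect; cells exposed to compound for 40 hours at 37 °C before reading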); conditions: qHTS
# In short: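 AC50 values derive from Hill-modelled concentration-response of ATP-based luminescence, normalized between DMSO-only and 100 uM tamoxifen controls. Cells were exposed in complete culture medium for 40 hr at 37 °C before detection.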
# [5] = MultiTox-Fluor Cytotoxicity Assay - LYMP1-001 - Dead Cells (AID 946); conditions: LYMP1-001 lymphoblastoid cells, dead-cell protease fluorescence; series mostly up to 92.2 µM;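 also: cells exposed to compound for 16 h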
# In short: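 In this qHTS, 15 uM tetraoctylammonium bromide defined 100% and DMSO defined basal activity. Lymphoblastoid cells (LYMP1-001, 2500 per well) received compound for 16 hr at 37 C before a fluorogenic dead-cell substrate readout at 485/520 nm.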
# [6] = Cell Viability - LYMP2-005 (AID 967); conditions: LYMP2-005 lymphoblastoid cell viability; series mostly up to 92.2 µM
# In short: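 Acute cytotoxicity is scored as a concentration-dependent drop in intracellular ATP in human lymphoblastoid LYMP2-005 cells after 24 h compound treatment. ATP is quantified by luciferase luminescence, and AC50 is derived by Hill-equation modelling.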
# [7] = Cell Viability - LYMP2-013 (AID 970); conditions: LYMP2-013 lymphoblastoid cells viability; series mostly up to 92.2 µM; also: nearly all actives have a fitted effect of over 55% in size
# In short: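 Human lymphoblastoid LYMP2-013 cells, 2500/well, treated 24 h at 37 C in complete medium; viability as intracellular ATP by CellTiter-Glo luminescence after 30 min. AC50 from Hill fits of qHTS concentration-response.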
# [8] = Cell Viability - LYMP2-019 (AID 973); conditions: LYMP2-019 lymphoblastoid cell line viability; series mostly up to 92.2 µM; also: nearly all actives have a fitted effect of over 55% in size; also: potency is read from the fitted curve at half-maximal effect
# In short: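 Human lymphoblastoid LYMP2-019 cells (2500/well) preincubated 5 h at 37 C, then treated 24 h at 37 C in complete medium. Viability by CellTiter-Glo ATP luminescence after 30 min at room temperature; AC50 from Hill fits.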
# [9] = Cell Viability - LYMP2-008 (AID 980); conditions: LYMP2-008 lymphoblastoid cell viability, qHTS; series mostly up to 92.2 µM; also: nearly all actives have a fitted effect of over 60% in size
# In short: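 LYMP2-008 lymphoblastoid cells (2500/well) plated 5 h, then treated 24 h at 37 C in complete medium. Viability read as intracellular ATP by CellTiter-Glo luminescence after 30 min at room temperature; AC50 from Hill fits.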
# [10] = Cell Viability - LYMP2-012 (AID 982); conditions: LYMP2-012 lymphoblastoid cell viability qHTS; series mostly up to 92.2 µM;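 also: cellular ATP by luciferase luminescence where a drop means cytotoxicity; cells exposed to compound for one day before reading; nearly all actives have a fitted effect of over 55% in size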
# [11] = Cell Viability - LYMP2-014 (AID 983); conditions: LYMP2-014 lymphoblastoid cells, viability qHTS; series mostly up to 92.2 µM; also: nearly all actives have a fitted effect of over 50% in size
# In short: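 LYMP2-014 human lymphoblastoid cells, 2500/well, treated 24 h at 37 C in complete medium; viability by CellTiter-Glo ATP luminescence after 30 min at room temperature. AC50 from Hill fits of qHTS concentration-response; tetraoctylammonium bromide positive control.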
# [12] = Cell Viability - LYMP2-016 (AID 984); conditions: LYMP2-016 lymphoblastoid cell viability, qHTS; series mostly up to 92.2 µM; also: nearly all actives have a fitted effect of over 55% in size
# In short: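 Cells were seeded at 2500 per well and rested 5 hr before a 24 hr compound exposure at 37 C. Viability was then gauged as cellular ATP by luciferase luminescence, with AC50 values fitted to the Hill equation.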
# [13] = Cell Viability - LYMP2-024 (AID 988); conditions: LYMP2-024 lymphoblastoid cell viability; series mostly up to 92.2 µM; also: nearly all actives have a fitted effect of over 60% in size; also: potency is read from the fitted curve at half-maximal effect
# In short: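 Human lymphoblastoid LYMP2-024 cells (2500/well) rested 5 hr, then treated with compound for 24 hr at 37 C in complete medium. Viability was measured as intracellular ATP by CellTiter-Glo luminescence. AC50 values came from Hill-equation fits.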
# [14] = Cell Viability - LYMP1-002 - Assay at 24 hr (AID 993); conditions: LYMP1-002 lymphoblastoid cells viability; series mostly up to 92.2 µM
# In short: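 Human lymphoblastoid LYMP1-002 cells (2500/well) treated 24 h at 37 °C; viability as intracellular ATP by CellTiter-Glo luminescence. Tetraoctylammonium bromide as positive control; AC50 from Hill-equation fits of qHTS concentration-response.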
# [15] = biological target: Glucocorticoid receptor (Homo sapiens) (UniProt P04150); assay: qHTS assay for small molecule antagonists of glucocorticoid receptor signaling (AID 588533; active = well fitted inhibition curve with a large enough effect in the signal ratio, with a control signal flat, not every such curve was filed as active; the % refers to the signal ratio;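 also: cells stimulated with 2 nM dexamethasone as agonist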); conditions: HeLa MMTV-bla, GRE beta-lactamase ratio, antagonist mode, 18 h; series mostly up to 76.8 µM
# Chain of Glucocorticoid receptor (Homo sapiens) (P04150 whole entry, looked up): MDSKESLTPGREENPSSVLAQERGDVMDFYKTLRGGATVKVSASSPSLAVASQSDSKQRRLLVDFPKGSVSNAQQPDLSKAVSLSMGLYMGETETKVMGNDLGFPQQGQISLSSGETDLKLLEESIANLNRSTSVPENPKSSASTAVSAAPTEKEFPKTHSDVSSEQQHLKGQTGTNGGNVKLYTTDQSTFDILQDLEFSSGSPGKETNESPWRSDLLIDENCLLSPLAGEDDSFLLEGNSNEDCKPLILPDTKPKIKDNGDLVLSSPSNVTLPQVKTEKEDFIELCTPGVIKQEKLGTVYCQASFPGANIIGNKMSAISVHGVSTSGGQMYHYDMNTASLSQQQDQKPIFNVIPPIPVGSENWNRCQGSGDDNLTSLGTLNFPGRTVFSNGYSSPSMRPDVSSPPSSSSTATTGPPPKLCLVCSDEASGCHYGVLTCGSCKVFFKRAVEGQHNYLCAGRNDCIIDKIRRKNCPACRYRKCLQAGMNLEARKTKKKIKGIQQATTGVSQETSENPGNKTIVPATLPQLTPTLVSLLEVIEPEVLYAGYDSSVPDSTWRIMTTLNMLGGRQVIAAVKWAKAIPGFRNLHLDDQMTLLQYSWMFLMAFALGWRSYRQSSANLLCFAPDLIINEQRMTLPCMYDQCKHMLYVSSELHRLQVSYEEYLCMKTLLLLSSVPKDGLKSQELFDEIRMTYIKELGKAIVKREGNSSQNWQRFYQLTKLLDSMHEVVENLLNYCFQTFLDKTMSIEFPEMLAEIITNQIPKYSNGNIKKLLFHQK
# In short: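 Antagonist-mode qHTS: compound titrations added to GRE-bla HeLa cells, then dexamethasone 2 nM final; 18 h, 37 C. CCF4 FRET fluorescence normalized to dexamethasone and DMSO; IC50 from Hill fit.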
# [16] = qHTS assay for small molecule agonists of retinoid X receptor alpha signaling (AID 588544; calls by dose curve); conditions: HEK293T RXRa-UAS-bla, beta-lactamase reporter, 18 h; 530 nm emission
# [17] = biological target: Retinoic acid receptor RXR-alpha (Homo sapiens) (UniProt P19793); assay: as above; conditions: HEK293T RXRa-UAS-bla, beta-lactamase reporter, 18 h; series mostly up to 76.7 µM
# Chain of Retinoic acid receptor RXR-alpha (Homo sapiens) (P19793 whole entry, looked up): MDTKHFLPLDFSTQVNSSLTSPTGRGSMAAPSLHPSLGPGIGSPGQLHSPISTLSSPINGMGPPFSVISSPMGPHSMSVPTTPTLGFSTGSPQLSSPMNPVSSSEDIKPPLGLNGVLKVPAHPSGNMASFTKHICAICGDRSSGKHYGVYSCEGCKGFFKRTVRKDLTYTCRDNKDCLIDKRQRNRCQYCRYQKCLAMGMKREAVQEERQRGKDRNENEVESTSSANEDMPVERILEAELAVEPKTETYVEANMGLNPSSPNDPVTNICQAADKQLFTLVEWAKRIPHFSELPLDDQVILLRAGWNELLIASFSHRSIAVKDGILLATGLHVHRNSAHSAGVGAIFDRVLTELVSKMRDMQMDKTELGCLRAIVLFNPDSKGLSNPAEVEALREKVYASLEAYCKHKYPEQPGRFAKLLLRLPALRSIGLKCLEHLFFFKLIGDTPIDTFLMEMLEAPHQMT
# [18] = biological target: Estrogen receptor (Homo sapiens) (UniProt P03372); assay: qHTS assay for small molecule antagonists of estrogen receptor alpha signaling (AID 588513; active = well fitted curve in the direction sought with a large enough effect in the signal ratio, with a control signal flat, not every such curve was filed as active; the % refers to the signal ratio); conditions: ER-alpha-UAS-bla HEK293, beta-lactamase ratio, antagonist mode; series mostly up to 76.9 µM
# Chain of Estrogen receptor (Homo sapiens) (P03372 whole entry, looked up): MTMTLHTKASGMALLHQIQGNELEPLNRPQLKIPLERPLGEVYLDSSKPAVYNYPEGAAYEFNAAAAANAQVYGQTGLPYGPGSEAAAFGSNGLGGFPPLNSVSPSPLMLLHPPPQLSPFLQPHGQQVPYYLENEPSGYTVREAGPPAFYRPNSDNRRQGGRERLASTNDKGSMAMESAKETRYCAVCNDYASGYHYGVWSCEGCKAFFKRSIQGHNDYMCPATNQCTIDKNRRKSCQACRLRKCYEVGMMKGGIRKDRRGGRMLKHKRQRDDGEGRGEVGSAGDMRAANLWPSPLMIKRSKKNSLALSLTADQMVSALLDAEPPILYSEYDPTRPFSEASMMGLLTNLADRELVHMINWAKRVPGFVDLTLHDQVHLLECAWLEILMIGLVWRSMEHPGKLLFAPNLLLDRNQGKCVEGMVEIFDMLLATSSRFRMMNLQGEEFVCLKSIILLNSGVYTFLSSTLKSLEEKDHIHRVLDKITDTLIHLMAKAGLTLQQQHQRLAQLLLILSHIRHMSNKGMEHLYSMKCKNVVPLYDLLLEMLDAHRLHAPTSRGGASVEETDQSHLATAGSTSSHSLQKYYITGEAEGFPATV
# In short: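 Fluorescence from CCF4 substrate after 2 h at room temperature gave reporter activity; cells had been exposed to compound and 0.5nM 17-beta-estradiol for 18 h at 37 C. Hill-equation fitting yielded IC50 and maximal response.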
# [19] = biological target: Peroxisome proliferator-activated receptor delta (Homo sapiens) (UniProt Q03181); assay: qHTS assay for small molecule agonists of peroxisome proliferator-activated receptor delta signaling (AID 588534; calls by dose curve); conditions: HEK293T PPARdelta-UAS-bla, beta-lactamase ratio, 18 h; series mostly up to 76.7 µM
# Chain of Peroxisome proliferator-activated receptor delta (Homo sapiens) (Q03181 whole entry, looked up): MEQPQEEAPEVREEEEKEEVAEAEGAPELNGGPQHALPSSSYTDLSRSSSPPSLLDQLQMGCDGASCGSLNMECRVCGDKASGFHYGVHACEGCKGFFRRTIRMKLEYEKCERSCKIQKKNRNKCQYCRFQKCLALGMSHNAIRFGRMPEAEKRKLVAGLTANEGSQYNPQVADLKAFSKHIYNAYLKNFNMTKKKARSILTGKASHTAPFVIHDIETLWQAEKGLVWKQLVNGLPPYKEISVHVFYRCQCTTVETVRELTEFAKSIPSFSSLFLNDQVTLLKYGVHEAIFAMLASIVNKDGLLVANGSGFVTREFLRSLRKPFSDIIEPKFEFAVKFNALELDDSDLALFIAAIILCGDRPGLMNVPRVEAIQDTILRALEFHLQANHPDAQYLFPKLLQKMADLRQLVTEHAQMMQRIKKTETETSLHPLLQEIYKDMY
# In short: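 Cells carrying a PPAR-delta beta-lactamase reporter were treated with compounds for 18 h at 37 °C in agonist mode. CCF4 fluorescence was read after 2 h; EC50 and efficacy from Hill fits.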
Structure (SMILES),Potency [1],Potency [2],Potency [3],Potency [4],Potency [5],Potency [6],Potency [7],Potency [8],Potency [9],Potency [10],Potency [11],Potency [12],Potency [13],Potency [14],Potency [15],max response [16],Potency [17],Potency [18],outcome [19]
CCOCN(C(=O)CCl)c1c(C)cccc1CC,32 µM (active),50.1 µM (active),inactive,–,–,–,–,–,–,–,–,–,–,–,–,–,–,–,–
C=CCc1ccc2c(c1)OCO2,> 92 µM (inactive),inactive,–,> 92 µM (inactive),inactive,inactive,inactive,inactive,inactive,inactive,inactive,inactive,inactive,inactive,inactive,1.6%,inactive,–,–
CCc1cccc(CC)c1N(COC)C(=O)CCl,54 µM (active),–,inactive,–,–,–,–,50.1 µM (active),–,–,–,–,50.1 µM (active),inactive,–,19.2%,inactive,inactive,inactive
ClC(Cl)=C(c1ccc(Cl)cc1)c1ccc(Cl)cc1,> 92 µM (inactive),inactive,inactive,> 92 µM (inactive),inactive,inactive,inactive,inactive,inactive,inactive,inactive,inactive,inactive,inactive,inactive,8.46%,inactive,inactive,inactive
C/C=C/c1ccc2c(c1)OCO2,> 92 µM (inactive),inactive,–,> 92 µM (inactive),inactive,inactive,inactive,inactive,inactive,inactive,inactive,inactive,inactive,inactive,–,-11.2%,inactive,–,–
ClC1=C(Cl)C2(Cl)C3C4C=CC(C4)C3C1(Cl)C2(Cl)Cl (centres undefined),–,–,inactive,–,–,–,–,–,–,–,–,–,–,–,inactive,–,–,inactive,inactive
CNC(=O)O/N=C/C(C)(C)SC,> 92 µM (inactive),inactive,inactive,> 92 µM (inactive),inactive,inactive,inactive,inactive,inactive,inactive,inactive,inactive,–,inactive,inactive,-12.4% and 19.1% and 1.84%,inactive,inactive,inactive
O=C(O)COc1ccc(Cl)cc1Cl,> 92 µM (inactive),inactive,inactive,> 92 µM (inactive),inactive,inactive,inactive,inactive,inactive,inactive,inactive,inactive,inactive,inactive,inactive,29.1%,inactive,–,–
CCNc1nc(Cl)nc(NC(C)C)n1,> 92 µM (inactive),inactive,–,> 92 µM (inactive),inactive,inactive,inactive,inactive,inactive,inactive,inactive,inactive,inactive,inactive,inactive,15.9% and 26.8%,inactive,inactive,inactive
